Results reported in PubChem BioAssay AID720706 (Broad Institute, 2013).
Among all 350,000 compounds or so, about 5,500 (1.6%) were called active.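 How the source made its calls: active means significant combined selectivity score with lowered wild-type GFP, culture density cut under 30%, mutant RFP and density less affected; inactive means any of these conditions unmet.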 Shown is part of a subset that was picked to be rich in actives.

assay: GFP drop in mixed WT/humanized-ribosome E. coli culture – GFP/RFP fluorescence, OD600, single point, bacterial rRNA inhibitor project, primary screen (AID 720706); settings: E. coli WT GFP vs humanized-ribosome RFP mutants, 24 h; GFP signal change (wild-type ribosome): stronger effect = lower value, DMSO median 0, no signal -100; OD600 change: measured here: OD600 growth, DMSO median 0, no signal -100; RFP signal change: measured here: RFP humanized mutant strains, DMSO median 0, no signal -100, concentration not given here

Row | Structure (SMILES) | GFP signal change (wild-type ribosome) | OD600 change [%] | RFP signal change [%]
1 | N#CC1=C(N)Oc2cc(N)ccc2C1c1ccccc1 (centres undefined) | 5.33% (inactive) | 13.2 | 8.27
2 | O=[N+]([O-])c1cc([N+](=O)[O-])c2cccnc2c1O | -15.7% (inactive) | 19.1 | 3.26
3 | Cc1ccc(S(=O)(=O)CCC(=O)OCc2ccccc2)cc1 | 0.84% (inactive) | 1.2 | 2.56
4 | C=C(C)CSc1nc(N)c2c3c(sc2n1)CCC3 | -39.8% (active) | -31.8 | -10.7
5 | COc1ccccc1CNC(=O)C[C@@H]1CC[C@@H]2[C@@H](COc3ccc(NC(=O)Nc4ccc(F)c(F)c4)cc3C(=O)N2C)O1 | -9.44% (inactive) | -10.3 | -1.71
6 | CCOCCCNC(=O)C1(O)c2cc(Br)ccc2NC(=O)N1c1ccc(C)c(C)c1 (centres undefined) | 4.8% (inactive) | 3.91 | 0.676
7 | O=C1C(Sc2cccc(F)c2)=C[C@@]2(O)CC[C@@H](O)[C@]1(Sc1cccc(F)c1)[C@H]2O | -37% (active) | -28.5 | -4.19
8 | COCCNc1nc(Nc2ccccc2Cl)c2sc(-c3ccccc3)cc2n1 | -0.73% (inactive) | 28.1 | -2.05
9 | CC(C)(C)C(c1nc2ccccc2[nH]1)n1c(Cc2csc3ccccc23)nc2ccccc21 (centres undefined) | -9.17% (inactive) | -4.49 | 9.77
10 | O=C(NCc1ccccc1)c1cccc(NC(=O)C2CCCCC2)c1 | -29.5% (active) | -22.2 | -7.71
11 | Cc1noc(C)c1S(=O)(=O)Nc1ccc2c(c1)C(=O)N([C@H](C)CO)C[C@H](C)[C@H](CN(C)S(=O)(=O)c1cn(C)cn1)OCCCC[C@@H](C)O2 | -2.25% (inactive) | -4.58 | -3.75
12 | COc1cccc(NC(=O)COc2cccnc2[N+](=O)[O-])c1 | 2.25% (inactive) | 2.69 | -3.22
13 | O=C(COc1ccc(Cl)cc1Cl)N/N=C/c1ccccn1 | -7.74% (inactive) | -28.8 | 0.0022
14 | Nc1ccc(N=Nc2ccccc2Cl)c(N)n1 | -31.4% (active) | -18.6 | -5.26
15 | CCc1cccc(NC(=O)CCNS(=O)(=O)c2cccc3nonc23)c1 | -13.3% (inactive) | -12.7 | 18.6
16 | C[C@@H]1CN([C@@H](C)CO)S(=O)(=O)c2ccc(C#Cc3ccc(F)cc3)cc2O[C@@H]1CN(C)CC1CC1 | 3.12% (inactive) | -6.33 | 12.1
17 | C[C@@H]1CCCCO[C@@H](CN(C)C(=O)Nc2ccc(F)cc2)[C@H](C)CN([C@@H](C)CO)C(=O)c2cc(NS(C)(=O)=O)ccc2O1 | -0.965% (inactive) | -0.127 | 0.106

Row | Structure (SMILES) | GFP signal change (wild-type ribosome) | OD600 change [%] | RFP signal change [%]
18 | C=CCn1c(-c2sc(-c3ccccc3)nc2C)n[nH]c1=S | -24.3% (active) | -5.31 | 7.62
19 | CCN(CC)CCN(C(=O)c1ccc(N2C(=O)CCC2=O)cc1)c1nc2cc3c(cc2s1)OCO3 | 4.92% (inactive) | -10.9 | -4.79
20 | COc1ccc2c3c([nH]c2c1)[C@H](CO)N(C(=O)C1CCC1)CC31CCN(Cc2cccc(F)c2)CC1 | -1.74% (inactive) | -5.93 | 3.15
21 | CC(C)n1c(=S)[nH]c2cc(C(F)(F)F)ccc21 | -0.904% (inactive) | -3.6 | -3.06
22 | Cc1ccccc1OCCC(=O)OCC(=O)NC(C)c1ccccc1 (centres undefined) | -11.5% (inactive) | -7.58 | 0.763
23 | Cc1cccc(N2C(=O)SC(N(CC(=O)O)c3cccc(C)c3)C2=O)c1 (centres undefined) | 2.86% (inactive) | 2.55 | 2.75
24 | COc1ccc2c3c(n(C)c2c1)[C@H](CO)N(C(=O)Cc1ccccc1)CC31CCN(C)CC1 | 4.41% (inactive) | 5.73 | -1.31
25 | Cc1cccc(NS(=O)(=O)c2ccc(-c3cnc(C4CC4)o3)cc2)c1 | -8.12% (inactive) | -53.1 | 16.8
26 | C[C@@H](NC(=O)C[C@@H]1CC[C@H](NC(=O)Cc2ccccn2)[C@H](CO)O1)c1ccccc1 | 1.1% (inactive) | -1.33 | 0.264
27 | COc1ccccc1CN1[C@H](CO)[C@H](c2ccccc2)C12CN(C(=O)c1ccccn1)C2 | -7.66% (inactive) | -1.5 | 11
28 | COCC(=O)N1CCCCN2[C@H](C1)[C@@H](c1ccc(-c3ccccc3)cc1)[C@@H]2CO | 2.96% (inactive) | -5.68 | 0.005
29 | COc1ccc(N2CCN(C(=O)CCNC(=O)c3ccc(Br)cc3)CC2)cc1 | 4.67% (inactive) | 3.67 | -1.33
30 | COc1cc(Cl)c(S(=O)(=O)N2CCN(Cc3ccc4c(c3)OCO4)CC2)cc1Cl | -5.43% (inactive) | -7.87 | -2.97
31 | O=C(/C=C/c1ccc(OCc2c(F)cccc2Cl)cc1)N1CCOCC1 | -49% (inactive) | -72.9 | -13.9
32 | CC(C)c1ccc(NS(=O)(=O)c2cn(C)c(=O)n(C)c2=O)cc1 | 4.95% (inactive) | 14.4 | -3.23
33 | O=C(c1ccc(F)cc1)N1CC(=O)N2[C@@H](CO)[C@H](c3ccc(C4=CCCC4)cc3)[C@@H]2C1 | 4.17% (inactive) | 4.94 | -0.136
